Values joined by “and” are separate entries in the source; they are usually repeats but may differ in a detail not shown here. Identical values can stand only once. Numbered stars: 1 amine (or outer) side, 2 acyl side, 3 side chain; on linkers, the order of the positions; unused ones are H or OH. Bridge positions count the residues as written; N and C are the ends. Square brackets hold non-standard residues; d marks the D form. Peptide text beside a SMILES is read from it. I, II: the chains in the order shown. Hexamethylenediamine = C(CCCN[*:2])CCN[*:1]; Dip = N[C@H](C(=O)O)C(c1ccccc1)c1ccccc1; Chg = N[C@H](C(=O)O)C1CCCCC1; NMeA = CN[C@@H](C)C(=O)O
Experiments:
Settings in all cases: Compound concentration 20.0 uM, Protein concentration 2.0 uM, Result type QC Liability
[1] = target: Tyrosine-protein kinase ABL1 (Homo sapiens) (UniProt P00519)
Sequence of Tyrosine-protein kinase ABL1 (Homo sapiens) (P00519 whole entry): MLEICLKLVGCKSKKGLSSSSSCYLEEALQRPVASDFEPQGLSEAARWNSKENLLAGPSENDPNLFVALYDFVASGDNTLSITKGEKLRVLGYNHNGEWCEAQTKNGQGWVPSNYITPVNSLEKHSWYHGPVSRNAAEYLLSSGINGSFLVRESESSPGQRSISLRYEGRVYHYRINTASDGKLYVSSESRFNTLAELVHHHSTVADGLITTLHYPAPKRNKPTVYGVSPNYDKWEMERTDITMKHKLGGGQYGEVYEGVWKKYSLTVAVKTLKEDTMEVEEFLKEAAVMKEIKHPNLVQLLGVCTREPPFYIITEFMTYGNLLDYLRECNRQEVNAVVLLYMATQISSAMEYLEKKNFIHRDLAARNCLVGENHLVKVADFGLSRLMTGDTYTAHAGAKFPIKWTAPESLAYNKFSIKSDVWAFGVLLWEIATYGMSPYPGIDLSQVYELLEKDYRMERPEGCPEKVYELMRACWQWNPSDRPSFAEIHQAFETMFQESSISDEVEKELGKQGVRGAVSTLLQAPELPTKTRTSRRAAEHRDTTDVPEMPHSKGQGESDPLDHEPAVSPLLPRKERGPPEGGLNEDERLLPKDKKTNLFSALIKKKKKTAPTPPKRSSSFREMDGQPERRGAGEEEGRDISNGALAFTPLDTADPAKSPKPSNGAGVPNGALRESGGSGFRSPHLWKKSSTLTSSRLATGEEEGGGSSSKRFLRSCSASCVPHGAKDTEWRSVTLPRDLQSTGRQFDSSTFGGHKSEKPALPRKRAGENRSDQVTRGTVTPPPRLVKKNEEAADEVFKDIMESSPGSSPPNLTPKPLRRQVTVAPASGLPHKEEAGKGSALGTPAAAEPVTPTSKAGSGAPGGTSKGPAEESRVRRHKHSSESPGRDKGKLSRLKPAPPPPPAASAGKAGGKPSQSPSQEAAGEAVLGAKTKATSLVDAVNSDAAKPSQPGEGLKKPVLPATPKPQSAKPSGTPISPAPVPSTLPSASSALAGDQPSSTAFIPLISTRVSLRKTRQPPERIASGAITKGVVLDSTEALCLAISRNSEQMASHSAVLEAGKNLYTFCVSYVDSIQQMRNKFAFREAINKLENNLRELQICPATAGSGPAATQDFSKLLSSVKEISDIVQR

[2] = target: Cyclin-dependent kinase 2 (Homo sapiens) (UniProt P24941)
[3] = target: Casein kinase I isoform delta (Homo sapiens) (UniProt P48730)
Sequence of Casein kinase I isoform delta (Homo sapiens) (P48730 whole entry, looked up, canonical isoform): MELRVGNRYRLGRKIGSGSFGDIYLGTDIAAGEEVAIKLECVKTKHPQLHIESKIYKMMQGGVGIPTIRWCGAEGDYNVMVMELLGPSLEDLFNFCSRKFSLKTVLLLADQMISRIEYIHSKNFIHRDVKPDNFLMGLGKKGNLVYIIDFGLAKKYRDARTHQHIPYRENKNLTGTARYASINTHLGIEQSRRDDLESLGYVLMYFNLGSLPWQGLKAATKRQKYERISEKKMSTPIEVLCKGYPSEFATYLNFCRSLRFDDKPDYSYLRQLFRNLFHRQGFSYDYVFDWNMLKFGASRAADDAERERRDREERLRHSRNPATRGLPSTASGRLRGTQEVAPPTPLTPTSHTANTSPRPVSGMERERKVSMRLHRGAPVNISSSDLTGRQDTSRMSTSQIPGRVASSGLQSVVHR

[4] = target: Glycogen synthase kinase-3 beta (Homo sapiens) (UniProt P49841)
Sequence of Glycogen synthase kinase-3 beta (Homo sapiens) (P49841 whole entry, looked up): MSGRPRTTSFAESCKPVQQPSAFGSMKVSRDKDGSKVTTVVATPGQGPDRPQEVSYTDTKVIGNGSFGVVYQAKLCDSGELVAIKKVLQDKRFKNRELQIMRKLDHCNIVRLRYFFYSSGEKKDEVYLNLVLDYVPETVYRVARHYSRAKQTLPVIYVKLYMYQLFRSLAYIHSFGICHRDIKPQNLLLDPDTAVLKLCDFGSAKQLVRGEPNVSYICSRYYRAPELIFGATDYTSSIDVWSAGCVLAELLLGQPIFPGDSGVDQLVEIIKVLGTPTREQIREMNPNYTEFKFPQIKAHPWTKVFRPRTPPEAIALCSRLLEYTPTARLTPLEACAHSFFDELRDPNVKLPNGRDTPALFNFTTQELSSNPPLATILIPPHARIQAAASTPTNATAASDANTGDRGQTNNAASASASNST

[5] = target: Mitogen-activated protein kinase 1 (Homo sapiens) (UniProt P28482)
Sequence of Mitogen-activated protein kinase 1 (Homo sapiens) (P28482 whole entry): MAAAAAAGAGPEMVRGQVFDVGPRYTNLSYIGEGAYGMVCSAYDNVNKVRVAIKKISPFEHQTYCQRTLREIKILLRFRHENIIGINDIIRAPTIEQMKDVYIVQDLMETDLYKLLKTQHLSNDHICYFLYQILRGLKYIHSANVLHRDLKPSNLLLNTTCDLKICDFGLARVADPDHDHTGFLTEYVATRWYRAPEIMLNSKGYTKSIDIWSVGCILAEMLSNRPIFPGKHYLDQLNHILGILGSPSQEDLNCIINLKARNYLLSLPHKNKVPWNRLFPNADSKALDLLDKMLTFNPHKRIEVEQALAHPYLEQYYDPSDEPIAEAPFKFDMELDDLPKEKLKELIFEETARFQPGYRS

[6] = target: T1, Aurora kinase A (Homo sapiens) (UniProt O14965)
T1 sequence (whole entry): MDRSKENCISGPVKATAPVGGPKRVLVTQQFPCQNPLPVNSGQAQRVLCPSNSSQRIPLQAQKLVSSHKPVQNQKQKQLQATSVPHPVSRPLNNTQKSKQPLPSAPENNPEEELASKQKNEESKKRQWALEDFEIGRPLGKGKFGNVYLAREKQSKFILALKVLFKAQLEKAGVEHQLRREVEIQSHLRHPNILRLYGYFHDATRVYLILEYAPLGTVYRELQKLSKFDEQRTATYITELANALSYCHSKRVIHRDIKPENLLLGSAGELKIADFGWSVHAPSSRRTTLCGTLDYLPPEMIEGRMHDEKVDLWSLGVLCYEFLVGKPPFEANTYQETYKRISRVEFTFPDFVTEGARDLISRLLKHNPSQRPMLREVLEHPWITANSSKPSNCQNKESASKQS

Structure (SMILES) | ΔTm [1] | ΔTm [2] | ΔTm [3] | ΔTm [4] | ΔTm [5] | ΔTm [6]
CC(C)S(=O)(=O)c1ccccc1Nc1nc(N[C@@H]2CCCN(CCCCCCCNC(=O)COc3cccc4c3C(=O)N(C3CCC(=O)NC3=O)C4=O)C2)ncc1Cl (some centres undefined) | 8.06 °C | 4.21 °C | 3.26 °C | 11.1 °C | 3.07 °C | 10.6 °C
CS(=O)(=O)NC(=O)CCC/C=C\C[C@H]1C(=O)C[C@@H](O)[C@@H]1/C=C/[C@@H](O)COc1ccccc1 | -0.33 °C | 0.46 °C | -0.2 °C | 0.54 °C | 0.01 °C | -0.19 °C
Cc1cn([C@@H](C)CC#N)c(=O)c2cc(Cn3nc(C(F)F)cc3Cl)nn12 | 0.12 °C | -0.57 °C | -0.18 °C | -0.66 °C | 0.18 °C | -0.51 °C
N=C(N)Nc1cc(C2CCNCC2)cc(C(F)(F)F)c1 | 0.05 °C | 0.64 °C | 0.15 °C | -0.15 °C | 0.15 °C | -0.12 °C
N#Cc1cccc(-c2c[nH]c3ncnc(N4CCOCC4)c23)c1 | 1.39 °C | 1.88 °C | 0.56 °C | 4.32 °C | 0.64 °C | 4.35 °C
NCC1CCC(CNc2nc(NCc3ccccc3OC(F)(F)F)ncc2[N+](=O)[O-])CC1 (centres undefined) | 0.62 °C | -0.56 °C | 0.19 °C | 3.29 °C | -0.1 °C | 1.01 °C
CN[C@@H](C)C(=O)N[C@H](C(=O)N1CCC[C@H]1C(=O)N[C@H](C(=O)NCCCCCCNC(=O)[C@@H](NC(=O)[C@@H]1CCCN1C(=O)[C@@H](NC(=O)[C@H](C)NC)C1CCCCC1)C(c1ccccc1)c1ccccc1)C(c1ccccc1)c1ccccc1)C1CCCCC1 (I: H-[NMeA][Chg]P[Dip] / II: H-[NMeA][Chg]P[Dip]; linker I:C-II:C via Hexamethylenediamine) | -0.65 °C | -1.8 °C | -0.57 °C | -0.94 °C | -1.01 °C | -1.85 °C
N=C(N)NCCC[C@H](NC(=O)CC1(CC(=O)N2CCN(C3c4ccccc4NC(=O)c4ccccc43)CC2)CCCC1)C(=O)NCCn1c(=O)n(-c2ccccc2)n(-c2ccccc2)c1=O (some centres undefined) | -2.29 °C | -1.3 °C | -0.34 °C | -1.99 °C | -0.45 °C | -0.47 °C
Cc1cc2c(-c3ccco3)cnc(N[C@H]3CCN(C)C[C@@H]3C(=O)NC3CCCCC3)c2[nH]c1=O | 0.25 °C | 0.22 °C | 0.37 °C | -0.67 °C | 0.2 °C | -1.37 °C
Cn1c(C2(NC(=O)c3ccc4c(C5CCCC5)c(-c5ncc(Br)cn5)n(C)c4c3)CCC2)nc2ccc(/C=C/C(=O)O)cc21 | -0.54 °C and 0.85 °C | -2.05 °C and -1.62 °C | -3.08 °C and -1.06 °C | -3.92 °C and -2.25 °C | -2.08 °C and -0.58 °C | -1.12 °C and -3.19 °C
Cc1ccc(-c2cn3nc(C(=O)NC4(c5ccc(F)cc5)CN(C)C4)c(C(C)C)c3c(=O)[nH]2)cc1C | -0.12 °C | 0.03 °C | 0.69 °C | -0.83 °C | 0.08 °C | 0.49 °C
N=C(N)NCCC[C@H](NC(=O)C(c1ccccc1)c1ccccc1)C(=O)NCc1ccc(CNC(N)=O)cc1 | -0.28 °C | 0.46 °C | 0.29 °C | -0.57 °C | 0.19 °C | 0.09 °C
Cc1csc(S(=O)(=O)N(CC(C)C)c2cc3c(cc2OCc2ccc(C(=O)O)cc2)CCC3)n1 | 0.11 °C | -0.15 °C | -0.34 °C | 0 °C | -0.27 °C | -0.4 °C
O=C(CCCN1CCC(O)(c2ccc(Cl)cc2)CC1)c1ccc(F)cc1 | 0.25 °C | 0.82 °C | 0.25 °C | -0.66 °C | 0.38 °C | -0.3 °C
CCn1c(CNC(=O)c2nc(Cl)cnc2N)[n+](CC)c2ccc(C(=O)N(C)CCN(C)C)cc21 | 0.14 °C | 0.44 °C | 0.35 °C | -0.7 °C | 0.33 °C | -0.18 °C
Cc1nsc(Nc2cnc(C(F)(F)F)cn2)c1C(=O)Nc1ccc(O[C@H]2CCCN(CC(F)(F)F)C2)nc1 | 0.72 °C | 1.68 °C | 0 °C | -3.09 °C | 0 °C | 2.24 °C
Cc1ccc(C(=O)Nc2cc(N3CCN(C)CC3)cc(C(F)(F)F)c2)cc1-n1cc(-c2cnn(C)c2C)nn1 | 12.9 °C | 0.76 °C | 1.19 °C | -0.67 °C | 0.45 °C | 0.76 °C
CCCCc1oc2ccccc2c1C(=O)c1cc(I)c(OCCN(CC)CC)c(I)c1 | 0.12 °C | 0.14 °C | 0.32 °C | -0.84 °C | 0.02 °C | -1.66 °C
O=S(=O)(Nc1ccc(C(O)(C(F)(F)F)C(F)(F)F)cc1)c1cccs1 | 0.41 °C | 0.73 °C | 0.38 °C | -0.54 °C | 1.04 °C | 0.57 °C
CCS(=O)(=O)c1cc2cc(C[C@](O)(CC(C)(C)c3ccc(F)cc3C(N)=O)C(F)(F)F)[nH]c2cn1 | 0.15 °C | 0.5 °C | 0.37 °C | -0.73 °C | 0.36 °C | 0.03 °C
CN[C@@H](C)C(=O)N[C@H](C(=O)N1CCC[C@H]1C(=O)Nc1sc(-c2ncco2)nc1-c1ccccc1)C1CCCCC1 | 0.05 °C | -0.21 °C | -0.13 °C | -0.9 °C | 0.08 °C | -0.03 °C
CC(=O)c1c(C)c2cnc(Nc3ccc(N4CCN(CCCCNC(=O)COc5cccc6c5C(=O)N(C5CCC(=O)NC5=O)C6=O)CC4)cn3)nc2n(C2CCCC2)c1=O (centres undefined) | 0.12 °C | 0.59 °C | 0.26 °C | 0.7 °C | 0.16 °C | -0.33 °C
COc1c(-c2cn(C3CCC(=O)NC3=O)nn2)csc1C(=O)N1CCCC1 (centres undefined) | 0.22 °C | 0.04 °C | 0 °C | -0.65 °C | 0.26 °C | -1.14 °C
CCn1c(-c2nonc2N)nc2cncc(C(=O)N3CC[C@H](N)C3)c21 | -0.16 °C | 0.25 °C | 0.4 °C | 6 °C | 0.69 °C | 0.77 °C

— ChEMBL document CHEMBL5308504, “Tm Shift (DSF) assay results for EUbOPEN Chemogenomics Library” (2023)
